# Results filed as inconclusive are left out. A call without a number means that no potency is given here. Active and inactive are the calls of the source. The call rests on the fitted dose curve; in most records, active means well fitted inhibition curve with a large enough effect; inconclusive means small, poorly fitted or top-dose-only effect; inactive means flat fitted curve, though single readings scatter.
# Assays:
# Assay in all cases: qHTS profiling for inhibitors of Plasmodium falciparum proliferation (AID 504749); further: nearly all actives have a fitted effect of over 60% in size
# Conditions in all cases: P. falciparum in erythrocytes, SYBR Green DNA, 72 h; series mostly up to 28.7 µM
# CP247 = system: CP247
# Procedure, shortened: (§1)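 Readout was DNA-dye fluorescence from lysed cultures, ex 485/em 535 nm. Parasitized red cells had grown 72 h with compound; data scaled between 0.29 uM artemisinin and DMSO wells and corrected using vehicle-only plates.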
# CP256 = system: CP256
# Procedure, shortened: as §1
# CP260 = system: CP260
# Procedure, shortened: as §1
# CP262 = system: CP262
# Procedure, shortened: as §1
# CP265 = system: CP265
# Procedure, shortened: as §1
# CP268 = system: CP268
# Procedure, shortened: as §1
# CP269 = system: CP269
# Procedure, shortened: as §1
# CP297 = system: CP297
# Procedure, shortened: as §1
# CP305 = system: CP305
# Procedure, shortened: as §1
# CP315 = system: CP315
# Procedure, shortened: as §1
# CP325 = system: CP325
# Procedure, shortened: as §1
# CP329 = system: CP329
# Procedure, shortened: as §1
# DIV14 = system: DIV14
# Procedure, shortened: as §1
# DIV17 = system: DIV17
# Procedure, shortened: as §1
# DIV30 = system: DIV30
# Procedure, shortened: as §1
# Dd2 = system: Dd2
# Procedure, shortened: as §1
# ECU = system: ECU
# Procedure, shortened: as §1
# FAB9 = system: FAB9
# Procedure, shortened: as §1
# HB3 = system: HB3
# Procedure, shortened: as §1
# JCK = system: JCK
# Procedure, shortened: as §1
# P93_24 = system: P93_24
# Procedure, shortened: as §1
# P94_40 = system: P94_40
# Procedure, shortened: as §1
# PAD = system: PAD
# Procedure, shortened: as §1
# PC15 = system: PC15
# Procedure, shortened: as §1
# PC26 = system: PC26
# Procedure, shortened: as §1
# PC49 = system: PC49
# Procedure, shortened: as §1
# SC27B = system: SC27B
# Procedure, shortened: as §1
# TAB113 = system: TAB113
# Procedure, shortened: as §1
# Potency means the concentration at half of the fitted maximal effect.
smiles,measurement,setting,value
C=C1C(=O)O[C@@H]2[C@@H]1CC/C(C)=C\CC[C@@]1(C)O[C@H]21,Potency,CP247,5.01 µM (active)
same,Potency,CP256,inactive
same,Potency,CP260,inactive
same,Potency,CP262,inactive
same,Potency,CP265,inactive
same,Potency,CP268,inactive
same,Potency,CP269,inactive
same,Potency,CP297,inactive
same,Potency,CP305,inactive
same,Potency,CP315,inactive
same,Potency,CP325,inactive
same,Potency,CP329,inactive
same,Potency,DIV14,inactive
same,Potency,DIV17,inactive
same,Potency,DIV30,inactive
same,Potency,Dd2,inactive
same,Potency,ECU,inactive
same,Potency,FAB9,inactive
same,Potency,HB3,inactive
same,Potency,JCK,inactive
same,Potency,P93_24,inactive
same,Potency,P94_40,inactive
same,Potency,PAD,inactive
same,Potency,PC15,inactive
same,Potency,PC26,inactive
same,Potency,PC49,inactive
same,Potency,SC27B,inactive
same,Potency,TAB113,inactive

# From PubChem BioAssay (NCATS)
